# Laboratory results as given in PubChem BioAssay (EPA / NIEHS).
# Active and inactive are the calls of the source. Rule for the calls: active = hit-call score of the fitted dose curve at least 0.9, where 1 is the maximum; inactive = score below 0.9.
# Columns and labels:
# [1] = read-out: Cyclin D2 (CCND2), CCND2 (gene 894); test: LTEA_HepaRG_CCND2: Life Technologies and Expression Analysis (LTEA) Assay for Cyclin D2 (CCND2) using HepaRG (AID 2283449); settings: mRNA level, 48 h; actives raise or lower the signal;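 note: CCND2 transcript measured by TaqMan qRT-PCR and normalised to three housekeeping genes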
# In short: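 HepaRG, 48 h dosing, 8-pt half-log curve from 100 uM, 0.5% DMSO; duplicate wells. Readout: CCND2 transcript by microfluidic qRT-PCR, housekeeping-normalised; bidirectional fit vs DMSO baseline.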
# [2] = read-out: Cyclin Dependent Kinase Inhibitor 1A (CDKN1A), CDKN1A (gene 1026); test: LTEA_HepaRG_CDKN1A: Life Technologies and Expression Analysis (LTEA) Assay for Cyclin Dependent Kinase Inhibitor 1A (CDKN1A) using HepaRG (AID 2283450); settings: mRNA level, 48 h; actives raise or lower the signal
# In short: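 Expression quantified by Fluidigm qRT-PCR with ACTB, GAPDH and POLR2A normalization, fitted bidirectionally against 0.5% DMSO. Cells: HepaRG, plated 48 h then treated 48 h in serum-free induction medium, top concentration 100 uM with half-log dilutions.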
# [3] = read-out: Cyclin D1 (CCND1), CCND1 (gene 595); test: LTEA_HepaRG_CCND1: Life Technologies and Expression Analysis (LTEA) Assay for Cyclin D1 (CCND1) using HepaRG (AID 2283451); settings: mRNA level, 48 h; actives raise or lower the signal;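 for AC50: differentiated human HepaRG liver cells in serum-free induction medium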
# In short: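 Expression of CCND1 was quantified by qRT-PCR on Fluidigm arrays using ACTB, GAPDH and POLR2A as reference genes. HepaRG cultures, plated 48 h beforehand, were dosed for 48 h at up to 100 uM (half-log, 8 points) in 0.5% DMSO.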
# [4] = read-out: catalase (CAT), CAT (gene 847); test: LTEA_HepaRG_CAT: Life Technologies and Expression Analysis (LTEA) Assay for catalase (CAT) using HepaRG (AID 2283452); settings: mRNA level, 48 h; actives raise or lower the signal
# In short: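 HepaRG cells in serum-free induction medium, 0.5% DMSO vehicle, exposed 48 h in duplicate over 8 half-log concentrations from 100 uM. CAT mRNA measured by qRT-PCR, normalized to ACTB, GAPDH, POLR2A; bidirectional fit versus DMSO.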
# [5] = read-out: flavin-containing dimethylaniline monooxygenases 3 (FMO3), FMO3 (gene 2328); test: LTEA_HepaRG_FMO3: Life Technologies and Expression Analysis (LTEA) Assay for flavin-containing dimethylaniline monooxygenases 3 (FMO3) using HepaRG (AID 2283453); settings: mRNA level, 48 h; actives raise or lower the signal
# In short: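 FMO3 transcript quantified by TaqMan qRT-PCR against three housekeeping genes after 48 h chemical exposure of HepaRG cells. Eight-point half-log series, top 100 uM, 0.5% DMSO vehicle; phenobarbital 1mM induction control; up- or down-regulation fitted.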
# [6] = read-out: CFLAR gene, CFLAR (gene 8837); test: LTEA_HepaRG_CFLAR: Life Technologies and Expression Analysis (LTEA) Assay for CFLAR gene using HepaRG (AID 2283455); settings: mRNA level, 48 h; actives raise or lower the signal
# In short: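 qRT-PCR read-out (Fluidigm/TaqMan) of CFLAR mRNA, normalized to three housekeeping genes, in differentiated human HepaRG cells after 48 h chemical exposure; 8-point half-log series from 100 uM in 0.5% DMSO; bidirectional curve fitting versus DMSO.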
# [7] = read-out: Forkhead box O1 (FOXO1), FOXO1 (gene 2308); test: LTEA_HepaRG_FOXO1: Life Technologies and Expression Analysis (LTEA) Assay for Forkhead box O1 (FOXO1) using HepaRG (AID 2283456); settings: mRNA level, 48 h; actives raise or lower the signal
# In short: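 HepaRG, 48 h exposure, 8-pt half-log series from 100 uM in 0.5% DMSO, duplicates; Fluidigm qRT-PCR mRNA, housekeeping-normalised; bidirectional fit vs DMSO baseline.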
# [8] = read-out: growth arrest and DNA damage 45 (GADD45A), GADD45A (gene 1647); test: LTEA_HepaRG_GADD45A: Life Technologies and Expression Analysis (LTEA) Assay for growth arrest and DNA damage 45 (GADD45A) using HepaRG (AID 2283458); settings: mRNA level, 48 h; actives raise or lower the signal
# In short: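 GADD45A expression was measured by TaqMan qRT-PCR against three housekeeping genes (ACTB, GAPDH, POLR2A) after 48 h treatment of HepaRG cells. Eight-point half-log series up to 100 uM in 0.5% DMSO, run in duplicate.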
# [9] = read-out: Forkhead box O3 (FOXO3), FOXO3 (gene 2309); test: LTEA_HepaRG_FOXO3: Life Technologies and Expression Analysis (LTEA) Assay for Forkhead box O3 (FOXO3) using HepaRG (AID 2283459); settings: mRNA level, 48 h; actives raise or lower the signal
# In short: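 qRT-PCR readout of FOXO3 transcript, normalized to three housekeeping genes (ACTB, GAPDH, POLR2A); gain or loss fitted against 0.5% DMSO vehicle. HepaRG cells, 48 h chemical exposure, 8-point half-log series, top 100 uM.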
# [10] = read-out: ABC Transporter (ABCB1), ABCB1 (gene 5243); test: LTEA_HepaRG_ABCB1: Life Technologies and Expression Analysis (LTEA) Assay for ABC Transporter (ABCB1) using HepaRG (AID 2283460); settings: mRNA level, 48 h; actives raise or lower the signal
# In short: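 HepaRG, 48 h exposure, 8-pt half-log series from 100 uM, 0.5% DMSO vehicle, duplicates. Readout: ABCB1 transcript by Fluidigm TaqMan qRT-PCR, housekeeping-normalized; bidirectional curve fit vs DMSO baseline.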
# [11] = read-out: growth arrest and DNA damage 45 (GADD45B), GADD45B (gene 4616); test: LTEA_HepaRG_GADD45B: Life Technologies and Expression Analysis (LTEA) Assay for growth arrest and DNA damage 45 (GADD45B) using HepaRG (AID 2283461); settings: mRNA level, 48 h; actives raise or lower the signal
# In short: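 Transcript level quantified by Fluidigm TaqMan qRT-PCR with three housekeeping genes for normalization, analyzed for up- or down-regulation against 0.5% DMSO. HepaRG cultures dosed 48 h at eight half-log concentrations up to 100 uM, duplicates.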
# [12] = read-out: ABC Transporter (ABCC3), ABCC3 (gene 8714); test: LTEA_HepaRG_ABCC3: Life Technologies and Expression Analysis (LTEA) Assay for ABC Transporter (ABCC3) using HepaRG (AID 2283462); settings: mRNA level, 48 h; actives raise or lower the signal
# In short: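 Transcript level by TaqMan qRT-PCR, normalised to three housekeeping genes, fitted in both directions relative to vehicle. Chemicals tested in duplicate at eight half-log concentrations up to 100 uM for 48 h on HepaRG cells (0.5% DMSO).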
# [13] = read-out: ABC Transporter (ABCB11), ABCB11 (gene 8647); test: LTEA_HepaRG_ABCB11: Life Technologies and Expression Analysis (LTEA) Assay for ABC Transporter (ABCB11) using HepaRG (AID 2283463); settings: mRNA level, 48 h; actives raise or lower the signal
# In short: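 HepaRG, 48 h exposure, 8-pt half-log CRC top 100 uM, 0.5% DMSO vehicle, duplicates. Readout: TaqMan qRT-PCR of ABCB11 mRNA, housekeeping-normalized (ACTB/GAPDH/POLR2A). Bidirectional fit vs DMSO baseline.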
# [14] = read-out: ABC Transporter (ABCC2), ABCC2 (gene 1244); test: LTEA_HepaRG_ABCC2: Life Technologies and Expression Analysis (LTEA) Assay for ABC Transporter (ABCC2) using HepaRG (AID 2283464); settings: mRNA level, 48 h; actives raise or lower the signal
# In short: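 Endpoint is ABCC2 transcript level from qRT-PCR, normalized to three housekeeping genes and fitted bidirectionally relative to DMSO. Human HepaRG cells received test chemical for 48 h at up to 100 uM (8 points, half-log steps, 0.5% DMSO), duplicate wells.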
# [15] = read-out: Broad substrate specificity ATP-binding cassette transporter ABCG2 (Homo sapiens) (UniProt Q9UNQ0); test: LTEA_HepaRG_ABCG2: Life Technologies and Expression Analysis (LTEA) Assay for ABC Transporter (ABCG2) using HepaRG (AID 2283465); settings: mRNA level, 48 h; actives raise or lower the signal
# In short: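 HepaRG, 48 h exposure, 8-pt half-log series from 100 uM, 0.5% DMSO vehicle, duplicates. Readout: ABCG2 transcript by qRT-PCR (Fluidigm array), housekeeping-normalized; bidirectional curve fit relative to DMSO baseline.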
# [16] = read-out: ATP-citrate lyase (ACLY), ACLY (gene 47); test: LTEA_HepaRG_ACLY: Life Technologies and Expression Analysis (LTEA) Assay for ATP-citrate lyase (ACLY) using HepaRG (AID 2283466); settings: mRNA level, 48 h; actives raise or lower the signal
# In short: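 qRT-PCR readout of ACLY transcript after 48 h chemical treatment of HepaRG cells; expression normalized to three housekeeping genes. Eight-point half-log series, highest 100 uM, 0.5% DMSO vehicle. Gain or loss fitted against DMSO baseline.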
# [17] = read-out: Peroxisomal acyl-coenzyme A oxidase 1 (ACOX1) gene, ACOX1 (gene 51); test: LTEA_HepaRG_ACOX1: Life Technologies and Expression Analysis (LTEA) Assay for Peroxisomal acyl-coenzyme A oxidase 1 (ACOX1) gene using HepaRG (AID 2283467); settings: mRNA level, 48 h; actives raise or lower the signal
# In short: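 HepaRG, 48 h chemical exposure, 8-pt half-log series from 100 uM top, 0.5% DMSO vehicle, duplicates. Readout: ACOX1 mRNA by Fluidigm qRT-PCR, housekeeping-normalized; bidirectional fit vs DMSO baseline.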
# [18] = read-out: Alkaline Phosphatase, Placental (ALPP) gene, ALPP (gene 250); test: LTEA_HepaRG_ALPP: Life Technologies and Expression Analysis (LTEA) Assay for Alkaline Phosphatase, Placental (ALPP) gene using HepaRG (AID 2283468); settings: mRNA level, 48 h; actives raise or lower the signal;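 for AC50: differentiated human HepaRG liver cells in serum-free induction medium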
# In short: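 ALPP transcript level, measured by qRT-PCR and normalized to three housekeeping genes (ACTB, GAPDH, POLR2A), after 48 h dosing of differentiated HepaRG in serum-free induction medium. Top concentration 100 uM with half-log dilutions (8 points, 0.5% DMSO, duplicates); bidirectional fitting relative to DMSO.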
# [19] = CEETOX_H295R_TESTO: CeeTox H295R High-throughput Steroidogenesis Assay for Testosterone (TESTO) (AID 2283457); settings: actives raise or lower the signal
# In short: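 Testosterone secreted into the medium over 48 h by H295R cells (maximum passage 10) was quantified by LC-MS/MS after MTBE extraction. Fitted in both directions against DMSO, with concentrations diluted until MTT viability was ≥70%.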
# Chain of Broad substrate specificity ATP-binding cassette transporter ABCG2 (Homo sapiens) (Q9UNQ0 whole entry, looked up): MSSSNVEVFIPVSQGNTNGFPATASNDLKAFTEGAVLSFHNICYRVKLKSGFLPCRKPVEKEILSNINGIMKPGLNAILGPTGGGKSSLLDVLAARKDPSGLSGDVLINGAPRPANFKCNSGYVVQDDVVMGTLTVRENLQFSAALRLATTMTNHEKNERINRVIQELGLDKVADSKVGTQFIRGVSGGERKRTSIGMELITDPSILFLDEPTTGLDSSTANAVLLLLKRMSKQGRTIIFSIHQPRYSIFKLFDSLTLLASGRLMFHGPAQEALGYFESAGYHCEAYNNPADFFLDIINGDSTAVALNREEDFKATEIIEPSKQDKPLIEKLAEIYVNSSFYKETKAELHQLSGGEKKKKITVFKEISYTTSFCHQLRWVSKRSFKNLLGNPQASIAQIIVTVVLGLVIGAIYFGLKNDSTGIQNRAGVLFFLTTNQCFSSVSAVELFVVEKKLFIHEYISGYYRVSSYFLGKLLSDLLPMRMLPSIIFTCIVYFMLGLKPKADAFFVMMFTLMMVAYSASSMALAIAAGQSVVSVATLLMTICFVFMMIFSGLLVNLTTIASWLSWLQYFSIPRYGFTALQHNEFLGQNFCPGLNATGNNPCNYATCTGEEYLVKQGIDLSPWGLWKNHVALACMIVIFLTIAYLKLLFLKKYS
smiles,measurement,setting,value
CC(Oc1ccc(Cl)cc1Cl)C(=O)O (centres undefined),outcome,[1],inactive
same,outcome,[2],inactive
same,outcome,[3],inactive
same,outcome,[4],inactive
same,outcome,[5],inactive
same,outcome,[6],inactive
same,outcome,[7],inactive
same,outcome,[8],inactive
same,outcome,[9],inactive
same,outcome,[10],inactive
same,outcome,[11],inactive
same,outcome,[12],inactive
same,outcome,[13],inactive
same,outcome,[14],inactive
same,outcome,[15],inactive
same,AC50,[16],50000 nM (active)
same,outcome,[17],inactive
same,outcome,[18],inactive
CCOC(=O)CC(SP(=S)(OC)OC)C(=O)OCC (centres undefined),outcome,[1],inactive
same,outcome,[2],inactive
same,outcome,[3],inactive
same,outcome,[4],inactive
same,outcome,[5],inactive
same,outcome,[6],inactive
same,outcome,[7],inactive
same,outcome,[19],inactive
same,outcome,[8],inactive
same,outcome,[9],inactive
same,outcome,[10],inactive
same,outcome,[11],inactive
same,outcome,[12],inactive
same,outcome,[13],inactive
same,outcome,[14],inactive
same,outcome,[15],inactive
same,outcome,[16],inactive
same,outcome,[17],inactive
same,outcome,[18],inactive
CCc1nn(C)c(C(=O)NCc2ccc(C(C)(C)C)cc2)c1Cl,outcome,[1],inactive
same,AC50,[2],3240 nM (active)
same,AC50,[3],382 nM (active)
same,AC50,[4],6220 nM (active)
same,AC50,[6],30600 nM (active)
same,AC50,[7],484 nM (active)
same,AC50,[8],12000 nM (active)
same,outcome,[9],inactive
same,outcome,[10],inactive
same,outcome,[11],inactive
same,AC50,[12],296 nM (active)
same,AC50,[13],877 nM (active)
same,AC50,[14],14300 nM (active)
same,AC50,[15],361 nM (active)
same,AC50,[16],502 nM (active)
same,AC50,[17],369 nM (active)
same,AC50,[18],688 nM (active)
